Like-named read-outs stand apart in the source and are kept apart here.
Experiments:
Parameters in all cases: species or system human, MV4-11 + K-562 + COLO205 + SK-N-BE2 + OVCAR-8
MAPK11 = details: read-out: apparent Kd, n = 1
JAK2 = details: read-out: apparent Kd, compound concentrations: 100 nM and 1000 nM (sheet 'Samples'), n = 1
MAPK10 = details: read-out: apparent Kd, n = 1
MARK4 = details: read-out: apparent Kd; compound concentrations: 100 nM and 1000 nM (sheet 'Samples'), CATDS: 0.22058260458437301; n = 1
PIK3CB = details: read-out: apparent Kd; compound concentrations: 100 nM and 1000 nM (sheet 'Samples'), CATDS: 0.29379902166128602; n = 1
RIOK2 = details: read-out: apparent Kd; compound concentrations: 100 nM and 1000 nM (sheet 'Samples'), CATDS: 0.25235817930049498; n = 1
MAP3K1 = details: read-out: apparent Kd, n = 1
NUAK2 = details: read-out: apparent Kd; compound concentrations:100 nM and 1000 nM (sheet 'Samples'); n = 1
PAICS = details: read-out: apparent Kd; compound concentrations:100 nM and 1000 nM (sheet 'Samples'); n = 1
PIK3CG = details: read-out: apparent Kd; compound concentrations:100 nM and 1000 nM (sheet 'Samples'); n = 1
MAPK14 = details: read-out: apparent Kd, n = 1
MAPKAPK2 = details: read-out: apparent Kd, n = 1
MAPK8 = details: read-out: apparent Kd; compound concentrations:100 nM and 1000 nM (sheet 'Samples'); n = 1
MAPK9 = details: read-out: apparent Kd; compound concentrations:100 nM and 1000 nM (sheet 'Samples'); n = 1
PIP4K2C = details: read-out: apparent Kd; compound concentrations:100 nM and 1000 nM (sheet 'Samples'); n = 1
PIK3CA = details: read-out: apparent Kd; compound concentrations: 100 nM and 1000 nM (sheet 'Samples'), CATDS: 0.76689409603513903; n = 1
MAP2K1 = details: read-out: apparent Kd; compound concentrations: 100 nM and 1000 nM (sheet 'Samples'), CATDS: 0.27931983910668101; n = 1
RET = details: read-out: apparent Kd; compound concentrations: 100 nM and 1000 nM (sheet 'Samples'), CATDS: 0.41481657466373201; n = 1
MAP4K5 = details: read-out: apparent Kd; compound concentrations: 100 nM and 1000 nM (sheet 'Samples'), CATDS: 0.32149724662749601; n = 1
PLK1 = details: read-out: apparent Kd; compound concentrations: 100 nM and 1000 nM (sheet 'Samples'), CATDS: 0.55429480894525696; n = 1
SLK = details: read-out: apparent Kd; compound concentrations: 100 nM and 1000 nM (sheet 'Samples'), CATDS: 0.14112272983739199; n = 1
STK10 = details: read-out: apparent Kd; compound concentrations: 100 nM and 1000 nM (sheet 'Samples'), CATDS: 0.168955384509856; n = 1
NLK = details: read-out: apparent Kd; compound concentrations:100 nM and 1000 nM (sheet 'Samples'); n = 1
[1] = compound concentrations: 100 nM and 1000 nM (sheet 'Samples'), CATDS: 1
[2] = compound concentrations:100 nM and 1000 nM (sheet 'Samples')

Q: With `Nc1c(C(=O)c2cccc(C#CCO)c2)cnn1-c1ccc(F)cc1` [RO1153836-000] as the molecule, how does the potency estimated from few doses (MAPK11; [1]) read?
A: Its potency estimated from few doses is 591 nM.

Q: Which potency estimated from few doses (JAK2; CATDS: 0.47869568713999899) does the source give for `Cl.Nc1c(C(=O)c2cccc(C#CCN3CCOCC3)c2)cnn1-c1ccc(F)cc1` [RO1153320-001] here?
A: The potency estimated from few doses was 815 nM.

Q: What about the potency estimated from few doses (MAPK11; compound concentrations: 100 nM and 1000 nM (sheet 'Samples'), CATDS: 0.52328893159992096) of the same molecule?
A: Its potency estimated from few doses is 682 nM.

Q: `COC(=O)Nc1nc2ccc(Sc3ccc(NC(=O)Nc4cc(C(F)(F)F)ccc4F)cc3)cc2[nH]1.O=S(=O)(O)O` [GW607049C] was tested. Which potency estimated from few doses (MAPK10; compound concentrations: 100 nM and 1000 nM (sheet 'Samples'), CATDS: 0.243888047714692) did it give?
A: The potency estimated from few doses was 1550 nM.

Q: What about the potency estimated from few doses (MARK4) of the same molecule?
A: The potency estimated from few doses was 1930 nM.

Q: What about the potency estimated from few doses (PIK3CB) of the same molecule?
A: Its potency estimated from few doses is 1090 nM.

Q: What about the potency estimated from few doses (RIOK2) of the same molecule?
A: The potency estimated from few doses was 1440 nM.

Q: `C[C@@H](Oc1cc(-n2cnc3ccc(OC4CCN(C)CC4)cc32)sc1C(N)=O)c1ccccc1Cl` [GSK579289A] was tested. Which potency estimated from few doses (MAP3K1; [2]) did it give?
A: The potency estimated from few doses was 1340 nM.

Q: What about the potency estimated from few doses (NUAK2) of the same molecule?
A: The potency estimated from few doses was 601 nM.

Q: And the potency estimated from few doses (PAICS)?
A: The potency estimated from few doses was 1760 nM.

Q: And the potency estimated from few doses (PIK3CG)?
A: Its potency estimated from few doses is 1030 nM.

Q: For `Cc1ccc(NC(=O)c2cccc(N3CCCCC3)c2)cc1-c1ccc(C(=O)NCC2CC2)cc1` [GSK1917008A], which potency estimated from few doses (MAPK11; compound concentrations: 100 nM and 1000 nM (sheet 'Samples'), CATDS: 0.21712264720535299) is on record?
A: The potency estimated from few doses was 591 nM.

Q: What about the potency estimated from few doses (MAPK14; compound concentrations: 100 nM and 1000 nM (sheet 'Samples'), CATDS: 0.45448285689505602) of the same molecule?
A: The potency estimated from few doses was 64.8 nM.

Q: And the potency estimated from few doses (MAPKAPK2; compound concentrations: 100 nM and 1000 nM (sheet 'Samples'), CATDS: 0.455787440841948)?
A: Its potency estimated from few doses is 64.5 nM.

Q: For `O=c1[nH]c2nc(NC3CCOCC3)ncc2cc1Oc1ccc(F)cc1F` [RO3310867-000], which potency estimated from few doses (MAPK10; [2]) is on record?
A: Its potency estimated from few doses is 150 nM.

Q: What about the potency estimated from few doses (MAPK11; [2]) of the same molecule?
A: Its potency estimated from few doses is 655 nM.

Q: What about the potency estimated from few doses (MAPK14; compound concentrations: 100 nM and 1000 nM (sheet 'Samples'), CATDS: 0.37744016768512201) of the same molecule?
A: Its potency estimated from few doses is 9.96 nM.

Q: And the potency estimated from few doses (MAPK8)?
A: Its potency estimated from few doses is 554 nM.

Q: And the potency estimated from few doses (MAPK9)?
A: Its potency estimated from few doses is 98.4 nM.

Q: And the potency estimated from few doses (MAPKAPK2; [2])?
A: Its potency estimated from few doses is 5.98 nM.

Q: What about the potency estimated from few doses (PIP4K2C) of the same molecule?
A: The potency estimated from few doses was 781 nM.

Q: `NC(=O)c1sc(-n2cnc3cc(C(F)(F)F)ccc32)cc1OCc1ccccc1Br` [GW853609X] was tested. Which potency estimated from few doses (JAK2; CATDS: 0.37091451707305101) did it give?
A: Its potency estimated from few doses is 1140 nM.

Q: What about the potency estimated from few doses (PIK3CA) of the same molecule?
A: Its potency estimated from few doses is 204 nM.

Q: Which results are given for `COc1cc2c(Nc3cccc(NC(=O)c4ccccc4)c3)ncnc2cc1OCCCN1CCOCC1` [GSK223810A]?
A: potency estimated from few doses (MAP2K1): 2310 nM; potency estimated from few doses (MAPK11; compound concentrations: 100 nM and 1000 nM (sheet 'Samples'), CATDS: 0.33231746948784902): 1550 nM; potency estimated from few doses (RET): 1030 nM

Q: How did the potency estimated from few doses (MAP3K1; [2]) turn out when `C[C@@H](Oc1cc(-n2cnc3ccc(-c4ccncc4)cc32)sc1C(N)=O)c1ccccc1Cl` [GSK483724A] was run?
A: The potency estimated from few doses was 1840 nM.

Q: What does the source list for `COCCNC(=O)c1ccc(-c2cc(C(=O)NC3CC3)cc(F)c2C)cc1` [GW868318X]?
A: potency estimated from few doses (MAPK11; [2]): 108 nM; potency estimated from few doses (MAPK14; compound concentrations: 100 nM and 1000 nM (sheet 'Samples'), CATDS: 0.55857087808569805): 22.7 nM; potency estimated from few doses (MAPKAPK2; [2]): 79.6 nM

Q: For `COc1cc2ncn(-c3cc(OCc4ccccc4Cl)c(C(N)=O)s3)c2cc1OC` [GW852849X], which potency estimated from few doses (MAP3K1; compound concentrations: 100 nM and 1000 nM (sheet 'Samples'), CATDS: 0.14122884829610699) is on record?
A: The potency estimated from few doses was 1950 nM.

Q: What about the potency estimated from few doses (MAP4K5) of the same molecule?
A: The potency estimated from few doses was 184 nM.

Q: And the potency estimated from few doses (PLK1)?
A: Its potency estimated from few doses is 68.2 nM.

Q: And the potency estimated from few doses (SLK)?
A: The potency estimated from few doses was 1960 nM.

Q: And the potency estimated from few doses (STK10)?
A: Its potency estimated from few doses is 1000 nM.

Q: With `CS(=O)(=O)CCCn1c(=O)c(Oc2ccc(F)cc2F)cc2cnc(NC3CCOCC3)nc21` [RO5033700-000] as the molecule, how does the potency estimated from few doses (MAPK10; [2]) read?
A: The potency estimated from few doses was 93.9 nM.

Q: What about the potency estimated from few doses (MAPK11; [2]) of the same molecule?
A: Its potency estimated from few doses is 630 nM.

Q: And the potency estimated from few doses (MAPK14; [2])?
A: The potency estimated from few doses was 7.7 nM.

Q: And the potency estimated from few doses (MAPK8)?
A: Its potency estimated from few doses is 466 nM.

Q: What about the potency estimated from few doses (MAPK9) of the same molecule?
A: Its potency estimated from few doses is 110 nM.

Q: What about the potency estimated from few doses (NLK) of the same molecule?
A: The potency estimated from few doses was 202 nM.

Q: What about the potency estimated from few doses (PIP4K2C) of the same molecule?
A: The potency estimated from few doses was 796 nM.

Q: How did the potency estimated from few doses (MAPK14; [1]) turn out when `Cl.Cn1c(=O)c(Oc2ccc(F)cc2)cc2cnc(NC3CCOCC3)nc21` [RO3304882-001] was run?
A: The potency estimated from few doses was 1030 nM.
